Data taken from PubChem BioAssay AID686952 (The Scripps Research Institute Molecular Screening Center, 2013).
The whole screen tested about 3,200 compounds, of which about 2,600 (81%) were called active.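 Rule for the calls: active = activation above the all-compound mean plus 3 SD, ignoring values outside control-based bounds (cut at about 4.8% in these data); inactive = the rest.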 So high a share suggests a set chosen from earlier hits. The list is a sample of the results.

Assay: EDANS-DABCYL substrate optical interference, artefact control for kallikrein-7 zymogen activator project, biochemical, fluorescence intensity, high throughput (AID 686952);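 note: value is the 4 h activation minus the activation read at time zero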
Conditions: no enzyme, 4 h, at 7 µM, active compounds read high
With `Cc1nc2ccc(N3CCN(C)CC3)cc2nc1C` the activation was 13.9% (active).
For `CCOc1ccc(-c2cc(C)[n+](CCN(CC)CC)c(-c3ccc(OCC)cc3)c2)cc1`, the activation was 37.3% (active).
For `CCOC(=O)c1c(N)n(CCN2CCOCC2)c2nc3ccccc3nc12`, the activation was 31.4% (active).
In the case of `COc1cccc(-c2nc3ccc(N4CCN(C)CC4)cc3[nH]2)c1`, the activation is reported as 65.7% (active).
